Source: PubChem
ATG4B inhibitor: blocks human ATG4B protease cleavage of LC3 substrate; Q9Y4P1; ATG4B cleavage of LC3-PLA2, NBD-HPC fluorescence, 1 h; inhibition, % at 8.33 µM; hit rate 0.51% among 340,000; in the data active = inhibition above about 40%
Target sequence (Q9Y4P1 whole entry, looked up): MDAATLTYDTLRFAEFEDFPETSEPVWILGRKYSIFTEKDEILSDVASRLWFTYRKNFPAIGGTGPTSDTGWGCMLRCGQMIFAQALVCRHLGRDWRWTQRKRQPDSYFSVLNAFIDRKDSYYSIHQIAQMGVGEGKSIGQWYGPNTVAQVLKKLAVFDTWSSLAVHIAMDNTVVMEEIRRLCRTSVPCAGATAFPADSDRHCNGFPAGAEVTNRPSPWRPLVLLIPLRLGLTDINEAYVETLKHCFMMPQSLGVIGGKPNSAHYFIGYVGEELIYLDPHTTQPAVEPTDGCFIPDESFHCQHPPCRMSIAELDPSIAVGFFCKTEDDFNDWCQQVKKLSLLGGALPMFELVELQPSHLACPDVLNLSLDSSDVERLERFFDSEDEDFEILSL
CHRM1 PAM: potentiates human M1 receptor response to acetylcholine. P11229. CHO-K1 hM1, Fluo-8 calcium fluorescence, ACh EC20; 0% = ACh EC20, 100% = maximal ACh. activation, % at 3 µM. hit rate 0.088% among 360,000. AID 588819; in the data active = activation above about 19%, passing the limit was not always enough
SKN-1 inh: blocks SKN-1 activity in C. elegans; hit rate 0.49% among 360,000; AID 624304; inhibition, % at 21.8 µM; C. elegans VP596 Pgst-4::GFP/RFP ratio, acrylamide-induced, 24 h;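 active = interference check ratio from 0.5 to 1.5 plus GFP to RFP signal ratio inhibition reaching or exceeding a fixed threshold, cut at about 30% in these data, passing the limit was not always enough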
M1 antag: human CHRM1 antagonism. inhibition, % at 3 µM. CHO-K1 hM1, Fluo-8 calcium fluorescence, ACh EC80 antagonist. hit rate 1.3% among 360,000. P11229;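 active = percent inhibition above its own plate's cutoff, namely the mean of that plate's compound wells plus 3 SD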;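 note: peak over basal fluorescence ratio during 140 s after agonist addition; 0% = ACh EC80 plus DMSO and 100% = DMSO alone without agonist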
CHRM1 agonist: human M1 muscarinic receptor agonism; activation, % at 3 µM; hit rate 0.33% among 360,000; CHO-K1 hM1, Fluo-8 calcium fluorescence, agonist mode; 0% DMSO, 100% acetylcholine EC100; P11229;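 active = activation above the run's mean compound activation plus 3 SD, cut at about 16% in these data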;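 note: peak over basal fluorescence ratio within a 140 s kinetic read after compound addition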
Myeloid diff 2: compounds promoting myeloid differentiation; ER-HoxA9 myeloid progenitors, lysozyme-GFP differentiation, flow cytometry; hit rate 1% among 360,000; AID 624256; calls only at 10 µM;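 active = normalized GFP-positive differentiation at or above the plate's own cutoff, the solvent-only control mean plus 3 SD; inconclusive = no clear call, values can overlap the other calls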;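 note: cells exposed to compound for four days before flow analysis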
Myeloid diff CP1: promotes myeloid progenitor differentiation | shares compounds with Myeloid diff 2 | ER-HoxA9 myeloid progenitors, GFP/Mac1 double-positive flow | calls only | hit rate 2% among 2,300;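 active = share of green or green-and-red cells above 9 and 9% in run 1 or 4 and 3% in run 2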
GFP autofluor: flagged as fluorescent in myeloid differentiation counter-screen; shares compounds with Myeloid diff 2; AID 651707; hit rate 7.4% among 2,300; fluorescence response, % (no concentration beside the values); ER-HoxA9 myeloid progenitors, no estrogen, GFP autofluorescence flow cytometry; vehicle wells 0%, positive control 100%;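 active = over 5% cells positive for green fluorescent reporter, or over 2% positive for both it and APC stain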;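 note: range taken on the double positive population between DMSO and positive control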
* marks the source's active call; other numbers are inactive results; i = inactive; ? = inconclusive; · = not tested or not shown; + = active, no number. Most compounds without a hit are left out; they make up all but 3.5% or so of the library.

SMILES | ATG4B inhibitor | CHRM1 PAM | SKN-1 inh | M1 antag | CHRM1 agonist | Myeloid diff 2 | Myeloid diff CP1 | GFP autofluor
COc1cccc(-c2cc3nc(NCCN4CCCC4)n(C)c(=O)c3s2)c1 | · | 2 | 7 | -9 | -5 | i | i | 2
Cc1cccc(NC(=O)/C(C#N)=C/c2ccc(F)cc2)n1 | -5 | 17 | 5 | -18 | -2 | i | · | ·
O=C(NCc1cccnc1)c1ccc([N+](=O)[O-])o1 | -4 | 5 | 13 | -4 | -6 | + | i | 2
O=S(=O)(c1cccc(-c2nnc(SCc3ccc(Cl)cc3)o2)c1)N1CCCCC1 | 1 | 5 | -23 | -6 | -3 | + | i | 19*
COc1ccccc1OCc1ccc(C(=O)NN)cc1 | -5 | -2 | -12 | -18 | -3 | i | i | 0
CCCNC(=O)C1(C)CCN1C(=O)Cc1ccc(C(C)(C)C)cc1 (centres undefined) | · | 3 | -6 | -9 | -1 | i | · | ·
Cc1[nH]c2ccccc2c1SCC(=O)NNC(=O)Nc1ccc(OC(F)(F)F)cc1 | -13 | -5 | -2 | 14 | -3 | i | · | ·
COc1ccc(CCNc2ncnc3[nH]ncc23)cc1OC | -5 | -10 | 16 | -16 | 3 | i | · | ·
N#CC1=C(N)Oc2n[nH]c(-c3ccccc3)c2C12C(=O)Nc1ccccc12 (centres undefined) | -16 | 4 | 10 | -8 | -3 | i | i | 0
CC(C)CNC(=O)c1ccccc1-c1ccccc1C(=O)O | -15 | 3 | 17 | -1 | 2 | i | i | 1
O=C1NC[C@@H]2CCCN2C1=O | · | · | -21 | · | · | i | · | ·
CC(c1ccccc1)N1C(=O)CC(Sc2ncccc2C(=O)O)C1=O (centres undefined) | -3 | 0 | 2 | 3 | -2 | · | i | 3
O=C(COC(=O)[C@@H]1CCCN1S(=O)(=O)c1ccccc1F)NCc1ccc2c(c1)OCO2 | 1 | 8 | -3 | -8 | 1 | i | · | ·
COc1cc(C2N(c3ccccc3)CCN2c2ccccc2)ccc1OC(C)=O | -6 | 4 | -4 | -2 | -5 | i | · | ·
COc1ccc(N2C(=O)CN=C2Nc2nc(C)cc(C)n2)cc1OC | -5 | -7 | 1 | 8 | -3 | + | i | 0
N#C/C(=C/c1ccc(-c2ccc([N+](=O)[O-])cc2)o1)c1nnc(N2CCOCC2)n1-c1ccccc1 | 2 | 4 | 3 | -5 | 0 | + | i | 4
COc1ccc(NC(=O)C2(C)CCN2Cc2ccc(C(C)C)cc2)cc1OC (centres undefined) | · | 14 | -2 | -22 | 0 | i | · | ·
COc1ccc(-c2c[n+]3c(n2-c2ccccc2)SCC3)cc1OC | -9 | 5 | 3 | -3 | -8 | i | · | ·
CC(=O)C1=C(C)NC(SCC(=O)c2cc(Cl)ccc2Cl)=C(C#N)C1c1ccco1 (centres undefined) | 3 | 17 | -2 | -15 | 1 | ? | · | ·
Cc1cccc(-n2c(Cc3ccccc3)nnc2SCC(=O)N2CCOCC2)c1 | -4 | 8 | -24 | -8 | -3 | i | i | 1
CCN(CC)CC#CCOC(=O)C(O)(c1ccccc1)C1CCCCC1 (centres undefined) | 0 | · | -5 | · | · | i | · | ·
Cc1ccc(CNC(=O)C2CCC(=O)N(Cc3cccc(C(F)(F)F)c3)C2)o1 (centres undefined) | -4 | 2 | -11 | -4 | -3 | i | · | ·
COc1ccc(-n2c(=O)c(CCC(=O)N3CCN(c4ccccc4O)CC3)nc3ccccc32)cc1 | -2 | -7 | -19 | 2 | -4 | i | i | 6.7*
Cc1ccc(C)c(NC(=O)CS(=O)(=O)c2cn(C)c3ccccc23)c1 | -9 | 4 | 9 | -10 | -3 | i | i | 0
COC(=O)c1cccc(CN2C(=O)C(C)Oc3ccc(C)cc32)c1 (centres undefined) | · | -5 | 1 | 2 | -6 | i | · | ·
Cc1ccc(NC2CCCN(C(=O)c3ccnc(Cl)c3)C2)cc1C (centres undefined) | 9 | 2 | 0 | -5 | 0 | i | · | ·
